Reference: PubChem BioAssay AID1259240 (Keith Lab, Institute of Cancer Science, University of …, 2017)
Active and inactive are the calls of the source. No stated cut-off is given here; in the data, active means fold change mostly below about -2 (no sharp cut-off); inactive means mostly above about -1.8.

Experiment: modulation of TERT promoter-driven luciferase – cell-based, luciferase reporter, human, primary screen (AID 1259240)
Conditions: A2780 TERT promoter luciferase reporter, 16 h; at 20 µM, fold versus average of vehicle-only wells
In the case of Cc1nc(SCC(=O)N2CCCC2)c2c(=O)n(C)c(=O)n(C)c2n1, the fold change is reported as 1.5 (inactive). In the case of CC(C)C(NS(=O)(=O)c1ccc2c(c1)oc(=O)n2C)C(=O)Nc1ccc(F)c(F)c1 (centres undefined), the fold change is reported as -1.83 (inactive). With Cc1cc(C)c(Cn2c3ccccc3c3cnn(CC(=O)NCC4CCCO4)c(=O)c32)c(C)c1 (centres undefined) the fold change was -1.24 (inactive). In the case of COc1cc2c(cc1OC)C(c1ccc(C)c(Br)c1)CC(=O)N2 (centres undefined), the fold change is reported as -1.04 (inactive). For CCOC(=O)C1CCCN(c2c(N3CC(C)CC(C)C3)c(=O)c2=O)C1 (centres undefined), the fold change was -1.11 (inactive). For CCc1cc(C)cc(OCC(O)Cn2cnc3ccccc32)c1 (centres undefined), the fold change was -1.77 (inactive). With CCOc1csc2nc(C)cc(C)c12 the fold change was -1.22 (inactive). In the case of CSc1nsc(SC)c1C(=O)NCCNS(=O)(=O)c1ccc(C)cc1, the fold change is reported as -1.37 (inactive). With Cc1nc2c(-c3ccc(F)cc3)c(C)nn2c(C)c1CCC(=O)NC(C)C the fold change was -1.28 (inactive). With O=c1/c(=C/c2ccco2)sc2nc(-c3ccco3)nn12 the fold change was -1.71 (inactive). For NC(=O)c1c(NC(=O)CN2C(=O)c3ccccc3S2(=O)=O)sc2c1CCCC2, the fold change was 1.23 (inactive). For NC(=O)C1CCN(c2nc3ccccn3c(=O)c2/C=C2/SC(=S)N(CC(=O)O)C2=O)CC1, the fold change was -1.43 (inactive). With Cc1cccc(NC(=O)C2CCCN(S(=O)(=O)c3cnc[nH]3)C2)n1 (centres undefined) the fold change was -2.48 (active). With CCOC(=O)c1oc2ccc(S(=O)(=O)n3nc(-c4ccc(OC)cc4OC)cc3N)cc2c1C the fold change was -1.57 (inactive). In the case of O=C(Nc1cccc(F)c1)C1CCCN(S(=O)(=O)c2cnc[nH]2)C1 (centres undefined), the fold change is reported as 1.26 (inactive). In the case of Cn1c(CC(=O)NC(C)(C)CO)c(Sc2ccccc2)c2ccccc21, the fold change is reported as -2.11 (active). With O=C1c2ccccc2-c2onc3c(N4CCCC4)cc(NCCN4CCCC4)c1c23 the fold change was -1.05 (inactive). In the case of Cc1ccc2c(C)nc(NC3=NCN(CC4CCCO4)CN3)nc2c1 (centres undefined), the fold change is reported as -1.73 (inactive). With Fc1ccc(OCc2nc(-c3ccc(-n4cccc4)cc3)no2)cc1 the fold change was -1.22 (inactive). With CCOc1cc2c(cc1OCC)C(c1ccc(Cl)c(Cl)c1)CC(=O)N2 (centres undefined) the fold change was 1.29 (inactive). In the case of O=C(Cn1nc(C(F)F)cc1C1CC1)N1CCCC1, the fold change is reported as 1.2 (inactive). For CN(CC(=O)NCc1ccco1)S(=O)(=O)c1ccc2c(c1)CCC(=O)N2, the fold change was -1.35 (inactive). With O=C(NC1CCCCCC1)C1CCC(CNc2c(NC3CCCCC3)c(=O)c2=O)CC1 (centres undefined) the fold change was -1.28 (inactive). With NC(=O)c1ccccc1NC(=O)c1cc(-c2ccc(Br)s2)nc2ccccc12 the fold change was -2.57 (active). For CCOC(=O)c1c(NC(=O)Nc2ccc(F)cc2)sc2c1CCN(C(=O)OCC)C2, the fold change was -1.41 (inactive). For N#Cc1ccc(Cn2c(=O)n(Cc3ccccc3Cl)c(=O)c3cccnc32)cc1, the fold change was -1.11 (inactive). For O=C(Cc1ccc(NC2=NC3CS(=O)(=O)CC3S2)cc1)N1CCN(c2ncccn2)CC1 (centres undefined), the fold change was 1.14 (inactive). For O=C1Nc2ccccc2/C1=C\c1cn(CC(=O)N2CCCC2)c2ccccc12, the fold change was 1.66 (inactive). With CCOC(=O)C1=C(CS(=O)(=O)c2ccccc2)NC(=O)NC1c1ccccc1 (centres undefined) the fold change was 1.91 (inactive). For Brc1c(C[n+]2ccccc2)nc2ccccn12, the fold change was -1.91 (inactive). In the case of Cc1nnc2ccc(N3CCC(C)CC3)nn12, the fold change is reported as 1.03 (inactive). With Cc1ccc(N2C(=O)c3n[nH]c(C)c3C2c2ccccc2Cl)cc1 (centres undefined) the fold change was -1.14 (inactive). In the case of Cc1ccc2nc(NC3=NCN(Cc4ccco4)CN3)nc(C)c2c1, the fold change is reported as 1 (inactive). For CC(C)CC(NS(=O)(=O)c1ccc2c(c1)oc(=O)n2C)C(=O)N1CCn2c1nc1ccccc12 (centres undefined), the fold change was -1.61 (inactive). For COCCN1C(=O)C(=O)/C(=C(\O)c2ccc(C)cc2)C12C(=O)N(C)c1ccccc12 (centres undefined), the fold change was -1.06 (inactive). In the case of COc1ccc(-c2cc(N)n(S(=O)(=O)c3ccc([N+](=O)[O-])cc3)n2)cc1OC, the fold change is reported as 1.17 (inactive). For CCCN(CCC)CCCNc1ccc2nncn2n1, the fold change was 1 (inactive). In the case of COc1ccc2c(=O)c(Oc3ccc(C)cc3)c(C(F)(F)F)oc2c1, the fold change is reported as -1.15 (inactive). With O=C(O)c1cc(S(=O)(=O)O)cc(Nc2c3ccccc3nc3ccccc23)c1O the fold change was -1.04 (inactive).
